SmPrx2 inh – inhibitors of Schistosoma mansoni peroxiredoxin 2; actives 0.07% (n = 65,000); AID 448; S. mansoni Prx2 activity coupled to TGR/GSH (TGR is thioredoxin glutathione reductase), NADPH fluorescence loss, qHTS; Potency, µM
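qHTS, coupled TGR/Prx2 format; 15 min compound preincubation at RT; reaction started with H2O2 (2.5 mM aliquot); kinetic NADPH fluorescence decrease, ex 365/em 450 nm.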
Anthrax LT inh – inhibitors of anthrax lethal toxin internalization | Cells, anthrax lethal toxin internalization, FRET ratio (460/530) | actives 0.67% (n = 70,000) | Potency, µM (highest dose often 40 µM), without a hit: at the top dose activity change, negative = inhibition, most hits filed as inhibitors; also: % is scaled to controls: 0 for no effect and ±100 for the full control effect; nearly all actives have a fitted effect of over 50% in size
AmpC inh no det – blocks E. coli AmpC beta-lactamase in absence of detergent; P00811; AmpC nitrocefin hydrolysis, absorbance 480 nm, no detergent; Potency, µM (highest dose often 28.7 µM), for inactives: at the top dose activity change, negative = inhibition; actives 1.8% (n = 71,000); AID 585; also: % of control where 0% means no effect
Target sequence (P00811 whole entry, looked up): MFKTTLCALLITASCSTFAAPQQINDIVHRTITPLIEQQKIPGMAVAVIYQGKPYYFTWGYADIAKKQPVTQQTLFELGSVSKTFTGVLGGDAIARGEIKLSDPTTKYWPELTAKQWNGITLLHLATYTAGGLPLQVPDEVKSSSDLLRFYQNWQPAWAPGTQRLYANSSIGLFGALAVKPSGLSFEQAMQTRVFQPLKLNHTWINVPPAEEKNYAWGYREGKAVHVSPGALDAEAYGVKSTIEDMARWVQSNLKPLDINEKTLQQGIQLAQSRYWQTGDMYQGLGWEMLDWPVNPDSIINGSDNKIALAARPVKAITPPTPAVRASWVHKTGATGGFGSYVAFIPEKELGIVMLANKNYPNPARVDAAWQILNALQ
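AmpC, 20 mM phosphate pH 7.0; 15 min cpd preinc, RT; start with nitrocefin (800 uM stock); A480 kinetic read, 20 s intervals, 4 min. No-enzyme wells = negative control.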
AmpC det inh – inhibitors of E. coli AmpC beta-lactamase with detergent. P00811. purified AmpC, nitrocefin hydrolysis with detergent. Potency, µM (highest dose often 28.7 µM), without a hit: at the top dose activity change, negative = inhibition. actives 0.09% (n = 71,000); active = well fitted curve in the direction sought with a large enough effect; inconclusive = small, poorly fitted or top-dose-only effect; also: % is scaled to controls: 0 for no effect and ±100 for the full control effect
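E. coli AmpC (5.3 nM) in 20 mM phosphate pH 7.0 with 0.01% Triton X-100, preincubated 15 min RT with compound; nitrocefin (2 uL of 800 uM stock) hydrolysis followed by 480 nm absorbance every 20 s over 4 min.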
* hit, by the source's call; ? = inconclusive; nt = no result given; ! = repeats disagree; [ ] = dose if it differs, or a comment. In the library only some 2.4% were active in any assay of this set; here they are far more common. Unless noted, calls follow the shape of the full dose curve. Potency is read from the fitted curve at half-maximal effect.

SMILES	SmPrx2 inh	Anthrax LT inh	AmpC inh no det	AmpC det inh
O=C(c1ccco1)N1CCC2(CC1)CCN(c1ccccn1)CC2	>57	?	55%	0%
COc1cc(OC)c(C2=NOC(C(=O)Nc3cc(C)nn3-c3ccccc3)C2)cc1Cl (stereo unspecified)	>57	?	78%	0%
CCC[C@@H]1C[C@@]1(CCC)C(NC(=O)c1ccccc1)c1cccc(Cl)c1 (stereo partly specified)	>57	?	-2%	2%
CCn1c2ccccc2c2cc(NC(=O)c3ccco3)ccc21	nt	13µM*	-5%	8%
COc1cccc2c1C(=O)c1c(O)c3c(c(O)c1C2=O)C[C@@](O)(C(C)=O)C[C@@H]3O[C@H]1C[C@H](N)[C@H](O)[C@H](C)O1	>57	16µM*	144%	9%
Cn1c(C(=O)N2CCN(c3ccc(Cl)cc3)CC2)cc2c(=O)n(C)c3ccccc3c21	>57	-25%	4µM*[single pt active]	10%
CS(=O)(=O)c1ccc([C@H](O)[C@H](CF)NC(=O)C(Cl)Cl)cc1	>57	12%[3.58 µM]	-10%[12.8 µM]	13%[12.8 µM]
N#Cc1cn(-c2ccccc2)nc1-c1ccccc1	>57	-6%	-13%	2%
COC(=O)NC(CC(C)=O)c1ccco1 (stereo unspecified)	nt	-3%[8 µM]	nt	nt
O=C1CCc2cc(S(=O)(=O)NC(Cc3ccccc3)C(=O)NC3CCCCC3)ccc2N1 (stereo unspecified)	>57	16%	4µM*[single pt active]	11%
Cc1ccc(CNC(=O)CS(=O)Cc2nc(-c3ccccc3C)oc2C)cc1 (stereo unspecified)	>57	?	94%	12%
C[C@@H]1C(=O)N(C)C(=O)c2nc[nH]c21	>57	-2%	2%	-1%
O=C(Cn1nc(Cc2cccnc2)c2ccccc2c1=O)NCCCN1CCCC1=O	>57	-9%	4%	8%
COC(=O)C1=C(C)NC(C)=C(C(=O)OCCN(C)Cc2ccccc2)[C@@H]1c1cccc([N+](=O)[O-])c1	>57	?	67%	-1%
CCOc1ccc(-c2nnc(SCC(=O)N3CCN(c4ccccc4)CC3)o2)cc1	>57	1%	-3%	6%
CCN(CC)c1ccc(NC(=O)c2ccc(Br)o2)cc1	nt	13µM*	-6%	-4%
COc1cccc(-c2nc(NCc3ccccc3)c3ccccc3n2)c1	>57	-33%	-5%	8%
CCCC[C@@H]1C[C@H]1C(NC(=O)c1ccco1)c1ccc(Cl)cc1 (stereo partly specified)	>57	?	10µM*[single pt active]	-4%
Cc1nc(NCc2ccccc2)c2nc(-c3ccccc3)n(CC3CCN(C)CC3)c2n1	nt	-12%	27%	15%
Oc1ccc(N=Cc2ccc(O)c(O)c2)cc1	nt	?	13µM*	5%
COc1ccc2c(c1)CCc1c(C(=O)NCc3ccc(F)cc3)noc1-2	>57	?	4µM*[single pt active]	10%
Cc1cc(C)cc(N(CC(=O)N2CCn3c2nc2ccccc23)S(=O)(=O)c2c(C)noc2C)c1	>57	?	4µM*[single pt active]	11%
O=C(COC(=O)c1cc(-c2ccco2)nc2ccccc12)NCc1ccc2c(c1)OCO2	>57	?	13µM*	-12%
O=S(=O)(Nc1nccs1)c1cc(Cl)ccc1Cl	>57	2%	10µM*[single pt active]	-5%
Cn1cnnc1SCC(=O)Nc1sc2c(c1C(N)=O)CCC2	>57	?	10µM*	-8%
SMILES	SmPrx2 inh	Anthrax LT inh	AmpC inh no det	AmpC det inh
CCCNC(=O)OC[C@H]1O[C@@H](CCO/N=C2/C[C@@H](O)[C@@H](O)[C@@H]3[C@@H]4C(=O)N(CC)C(=O)[C@H]4CC[C@@H]23)C=C[C@@H]1Oc1ccc(OC)cc1	nt	-5%[8 µM]	nt	nt
Cc1ccccc1-c1nc(CN2CCC(C(=O)NCCCN3CC(C)CC(C)C3)CC2)c(C)o1 (stereo unspecified)	>57	2.5µM*	34%	-3%
N=C1C=CC(=C(c2ccc(N)cc2)c2ccc(N)cc2)C=C1	>57	1%[8 µM]	?	-3%[5.75 µM]
IC(I)I	nt	nt	-4%	9%
Cn1nc(-c2ccc(Cl)cc2)c2cc(C(=O)NCC3CCCO3)sc21 (stereo unspecified)	>57	?	150%	8%
O=C(CSc1nc2c(cnn2-c2ccccc2)c(=O)[nH]1)c1ccc(Cl)cc1	>57	2%	7.9µM*	-1%
Cc1ccccc1/C=C\C1=NCCN1	>57	-2%	-6%	0%
C(=NC1CCCCC1)=NC1CCCCC1	nt	4µM*	-12%	12%
CNCCCCOc1ccccc1Cc1ccccc1	>57	32µM*	55%	2%
COc1ccccc1S(=O)(=O)Cc1ccc(C(=O)N2CCN(c3ccccn3)CC2)o1	>57	-13%	4µM*[single pt active]	11%
COc1ccc(O[C@H]2C=C[C@@H](c3ccccc3)O[C@H]2COC(=O)CC/C(C)=N\O[C@@H](C)CN2CCCCc3nc(C)c(C)cc32)cc1	nt	18%[1.6 µM]	nt	nt
O=C(O)[C@@H](O)[C@@H](O)[C@@H](O[C@H]1O[C@@H](CO)[C@@H](O)[C@@H](O)[C@@H]1O)[C@@H](O)CO	>57	0%[3.58 µM]	2%[12.8 µM]	-1%[12.8 µM]
CCCC[C@@H]1C[C@H]1[C@@H](NP(=O)(c1ccccc1)c1ccccc1)c1ccccc1OC	nt	13µM*	8%	15%
Cn1nc(-c2ccc(Cl)cc2)c2cc(C(=O)N3CCN(c4ccccc4)CC3)sc21	>57	?	4µM*[single pt active]	13%
Cc1cc(C)cc(N(CC(=O)N2CCN(c3ccccc3)CC2)S(=O)(=O)c2c(C)noc2C)c1	>57	?	108%	15%
Cc1c(C(=O)Nc2ccc3c(c2)OCCO3)sc2nc(-c3ccccc3)cn12	>57	10µM*	55%	-8%
Cc1nc2ccc(S(=O)(=O)NCC(=O)N3CCC(N4CCCCC4)CC3)cc2s1	>57	-14%	-8%	-4%
C=CCOC(=O)C1=C(C)Nc2nnnn2C1c1cc(OC)ccc1OC (stereo unspecified)	>57	7%	14%	-5%
CC1CCCCN1CCNC(=O)c1cc2c(=O)n(C)c3ccccc3c2n1C (stereo unspecified)	>57	2.5µM*	38%	10%
Clc1ccc(CSCCc2ccncc2)cc1Cl	>57	-12%[8 µM]	4%[5.75 µM]	-2%[5.75 µM]
Cc1ccc(-c2nnc(N3CCN(c4ccccn4)CC3)c3ccccc23)cc1	>57	11%	3%	3%
COc1nc(Nc2cccc(C(F)(F)F)c2)nc(OC)n1	>57	-21%	-13%	8%
CN[C@H]1CC[C@@H](c2ccc(Cl)c(Cl)c2)c2ccccc21	nt	10µM*	nt	nt
COc1ccccc1N(C(C)=O)C1SC(=O)N(c2ccccc2)C1=O (stereo unspecified)	>57	9%	13%	-2%
CCCCCCCN	nt	-2%	4%	7%
SMILES	SmPrx2 inh	Anthrax LT inh	AmpC inh no det	AmpC det inh
O=C(N1CCOCC1)N1CCN(c2ccccc2F)CC1	>57	-9%	4µM*[single pt active]	12%
c1ccc(SC(Sc2ccccc2)c2ccc3c(c2)OCO3)cc1	>57	-15%[8 µM]	-7%[5.75 µM]	-1%[5.75 µM]
O=C(Cn1ncc2c(=O)oc3ccccc3c21)NCC1CCCO1 (stereo unspecified)	>57	-10%	4µM*[single pt active]	17%
CCCSc1nc(C)c(-c2csc(C(C#N)=C3CCCC3)n2)cc1C#N	>57	-12%	13µM*	0%
CC(C)CNC(=O)c1cccc(NC(=O)c2ccc(NC(=O)c3ccco3)cc2)c1	>57	-4%	16µM*[single pt active]	-1%
CCOc1cccc(-c2nnc3sc(COc4ccc(Cl)cc4)nn23)c1	>57	-3%	7.9µM*	-1%
O=C(CCCN1CCC2(CC1)C(=O)N(Cc1cccc(F)c1)CN2c1ccccc1)c1ccc(F)cc1	>57	?	20µM*[single pt active]	-9%
COc1ccc(C(=O)N2CCC[C@@]3(CCN(Cc4ccccc4OC)C3)C2)cc1	>57	-15%	15%	1%

Compound activity (PubChem BioAssay)
